Measured values taken from PubChem BioAssay AID743446 (Broad Institute, 2014).
Potency and affinity values are given separately. Active and inactive are the calls of the source. The rule behind the calls is not given here.

Assay: viability loss in HEK293 cells – cell-based, plate reader, cherry-picked samples, cytotoxicity control, dose response (AID 743446)
Conditions: hits give low values; at 26 µM unless noted

Row | Structure (SMILES) | max activity
1 | CN(C)c1cccc(C(=O)Nc2nc3ccccc3[nH]2)c1 | 39.2% [at 12 µM] (inactive)
2 | CC(=O)N1CCCCN2[C@H](CO)[C@H](c3ccc(-c4cccc(C)c4)cc3)[C@@H]2C1 | 30.5% [at 1.6 µM] (inactive)
3 | COc1ccc(C(=O)CC(Sc2ccccc2N)c2ccc(OC)cc2)cc1 (stereo not given) | 24.8% [at 0.8 µM] (inactive)
4 | O=C(c1cc(-c2ccc(Cl)cc2Cl)on1)N1CCCC1 | 9.97% [at 0.8 µM] (inactive)
5 | C[C@@H]1CN([C@@H](C)CO)C(=O)c2cccc(NC(=O)c3ccc(-c4nccs4)cc3)c2O[C@@H]1CN(C)C(=O)Nc1ccc(C(F)(F)F)cc1 | -9.8% (inactive)
